# Data: PubChem BioAssay
# Active and inactive are the calls of the source.
# Key:
# [1] = test system: Plasmodium falciparum Sir2 (PF13_0152, Sir2A); assay: Plasmodium falciparum Sir2A binding compounds – biochemical, small-molecule microarray, 635 nm fluorescence, primary screen (AID 1098); details: fluorescence 635 nm, higher = more signal;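 also: score merges spot fluorescence intensity with its signal-to-noise ratio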
# [2] = probe aDKK1 binding to arrayed compounds – biochemical, biotinylated probe, 635/667 nm fluorescence, primary screen (AID 1099); details: small-molecule microarray, higher = more signal;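 also: score merges 667nm spot fluorescence with signal to noise across triplicate slides; reference of the scale not given here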
# [3] = probe aCHRDL2 binding to arrayed compounds – biochemical, biotinylated probe, 635/667 nm fluorescence, primary screen (AID 1100); details: small-molecule microarray, higher = more signal
# [4] = change in splice reporter luminescence, either direction, cell-based, HEK293, spliceosome inhibition project, primary screen (AID 1101); details: HEK293 splicing luciferase reporter, 24 h, higher = more signal, called active from +8 up or from −8 down;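 also: HEK293 cells carrying a splicing-competent luciferase reporter gene; test concentration not given here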
# [5] = molecular target: Fibroblast growth factor 10 (Homo sapiens) (UniProt O15520); assay: compounds binding fibroblast growth factor 10 – biochemical, small-molecule microarray, 635 nm fluorescence, primary screen (AID 1102); details: FGF10 binding, fluorescence 635 nm, higher = more signal
# Chain of Fibroblast growth factor 10 (Homo sapiens) (O15520 whole entry, looked up): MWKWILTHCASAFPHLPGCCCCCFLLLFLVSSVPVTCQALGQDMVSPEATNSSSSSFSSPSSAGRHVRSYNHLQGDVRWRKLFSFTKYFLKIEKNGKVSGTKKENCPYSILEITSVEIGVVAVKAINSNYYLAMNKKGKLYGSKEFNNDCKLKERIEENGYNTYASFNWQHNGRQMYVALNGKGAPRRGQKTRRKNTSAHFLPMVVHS
# [6] = test system: glycogen synthase kinase-3 (GSK3A per assay name; protocol says GSK3B); assay: compounds binding glycogen synthase kinase-3 – biochemical, small-molecule microarray, 635 nm fluorescence, GSK3A, primary screen (AID 1103); details: fluorescence 635 nm, higher = more signal; also: the record names both GSK3A and GSK3B
# [7] = molecular target: Epidermal growth factor receptor (Homo sapiens) (UniProt P00533); assay: compounds binding epidermal growth factor receptor – biochemical, small-molecule microarray, 635 nm fluorescence, primary screen (AID 1104); details: EGFR binding, higher = more signal;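 also: score merges 667 nm emission intensity with spot signal to noise over triplicate slides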
# Chain of Epidermal growth factor receptor (Homo sapiens) (P00533 whole entry, looked up): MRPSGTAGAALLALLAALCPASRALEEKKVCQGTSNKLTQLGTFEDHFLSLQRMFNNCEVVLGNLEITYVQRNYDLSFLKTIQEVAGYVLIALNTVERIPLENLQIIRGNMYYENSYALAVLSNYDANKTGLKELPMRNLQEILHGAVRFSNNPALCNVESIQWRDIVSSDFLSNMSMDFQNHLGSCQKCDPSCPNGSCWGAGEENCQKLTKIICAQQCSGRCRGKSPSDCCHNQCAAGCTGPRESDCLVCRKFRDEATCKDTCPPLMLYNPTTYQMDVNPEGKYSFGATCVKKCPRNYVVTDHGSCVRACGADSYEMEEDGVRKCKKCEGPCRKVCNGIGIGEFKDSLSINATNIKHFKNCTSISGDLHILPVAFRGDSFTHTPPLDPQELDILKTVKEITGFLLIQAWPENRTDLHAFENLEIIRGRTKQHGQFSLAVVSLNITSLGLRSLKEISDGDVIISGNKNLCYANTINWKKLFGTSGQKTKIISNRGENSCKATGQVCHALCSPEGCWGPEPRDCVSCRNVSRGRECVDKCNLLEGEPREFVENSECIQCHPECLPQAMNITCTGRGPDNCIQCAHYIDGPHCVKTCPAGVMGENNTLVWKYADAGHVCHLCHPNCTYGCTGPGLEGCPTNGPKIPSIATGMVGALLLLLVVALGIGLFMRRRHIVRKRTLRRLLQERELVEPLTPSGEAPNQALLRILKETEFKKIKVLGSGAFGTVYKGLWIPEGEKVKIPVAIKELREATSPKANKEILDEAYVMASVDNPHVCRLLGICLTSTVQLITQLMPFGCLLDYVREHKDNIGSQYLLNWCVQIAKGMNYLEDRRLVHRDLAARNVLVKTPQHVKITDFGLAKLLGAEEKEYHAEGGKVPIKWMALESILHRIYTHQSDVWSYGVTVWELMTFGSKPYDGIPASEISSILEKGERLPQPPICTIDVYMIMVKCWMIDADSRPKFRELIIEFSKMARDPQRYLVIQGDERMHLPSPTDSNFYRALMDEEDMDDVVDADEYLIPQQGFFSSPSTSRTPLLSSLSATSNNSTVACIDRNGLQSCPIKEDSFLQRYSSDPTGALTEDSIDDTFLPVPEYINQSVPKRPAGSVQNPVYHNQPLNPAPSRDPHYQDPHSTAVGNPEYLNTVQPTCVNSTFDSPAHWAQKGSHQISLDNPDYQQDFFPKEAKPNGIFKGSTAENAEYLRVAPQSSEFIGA
# [8] = molecular target: Follistatin-related protein 3 (Homo sapiens) (UniProt O95633); assay: compounds binding follistatin-related protein 3 – biochemical, small-molecule microarray, 635 nm fluorescence, primary screen (AID 1105); details: FSTL3 binding, higher = more signal;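 also: score merges emission near 667 nm and signal to noise per printed spot across three slides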
# Chain of Follistatin-related protein 3 (Homo sapiens) (O95633 whole entry, looked up): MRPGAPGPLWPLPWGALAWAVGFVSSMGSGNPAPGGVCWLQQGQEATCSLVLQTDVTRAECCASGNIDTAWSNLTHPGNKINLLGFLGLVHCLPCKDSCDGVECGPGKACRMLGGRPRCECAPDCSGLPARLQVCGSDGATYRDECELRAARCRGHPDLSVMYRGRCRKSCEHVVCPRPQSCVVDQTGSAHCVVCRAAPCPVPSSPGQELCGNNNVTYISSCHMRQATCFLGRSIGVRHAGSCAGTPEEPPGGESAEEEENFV
# [9] = molecular target: Dickkopf-related protein 1 (Homo sapiens) (UniProt O94907); assay: small molecules binding DKK1 protein – biochemical, small-molecule microarray, 635 nm fluorescence scan, primary screen (AID 1106); details: higher = more signal;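 also: score merges emission near 667 nm with signal to noise over three replicate slides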
# Chain of Dickkopf-related protein 1 (Homo sapiens) (O94907 whole entry, looked up): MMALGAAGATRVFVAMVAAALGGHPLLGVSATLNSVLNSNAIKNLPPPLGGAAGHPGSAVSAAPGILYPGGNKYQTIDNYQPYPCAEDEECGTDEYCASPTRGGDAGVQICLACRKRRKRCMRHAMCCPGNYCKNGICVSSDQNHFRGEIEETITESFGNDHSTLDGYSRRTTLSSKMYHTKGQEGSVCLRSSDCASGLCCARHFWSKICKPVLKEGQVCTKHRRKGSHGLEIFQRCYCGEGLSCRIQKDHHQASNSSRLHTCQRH
# [10] = test system: Inhibin beta A chain (activin A); assay: small molecules binding activin A – biochemical, small-molecule microarray, 635 nm fluorescence scan, primary screen (AID 1107); details: INHBA, higher = more signal;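 also: mouse activin A protein probed at 4.33 µg/mL on printed slides; score merges bound-protein fluorescence near 667 nm with spot signal-to-noise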
SMILES,composite z-score [1],composite z-score [2],composite z-score [3],z-score [4],composite z-score [5],composite z-score [6],composite z-score [7],composite z-score [8],composite z-score [9],composite z-score [10]
COC(=O)[C@@]1(Cc2ccccc2)[C@H]2c3cc(C(=O)N4CCCC4)n(Cc4ccsc4Br)c3C[C@H]2CN1C(=O)c1ccccc1,0.31,1.13,1.37,-1.31 (inactive),0.832,0.572,-0.105,0.906,-0.825,0.748
CC(C)OC(=O)CC(=O)CC(O)c1cccc(C#N)c1 (stereo not given),0.431,0.662,1.04,-1.69 (inactive),0.632,0.646,0.23,0.74,-0.618,0.964
C=CCC(OC(C)=O)[C@@H]1[C@@H](N(Cc2ccc(-c3ccccc3)cc2)C(=O)c2cccc3ccccc23)c2cc(OCCCO)ccc2N1C(=O)Cc1ccc2ccccc2c1 (stereo not given in full),-0.417,0.122,0.425,-0.862 (inactive),0.0665,-0.202,-0.062,-0.0827,-0.169,0.796
COc1cc(OC)c(C(O)C2C=CC3C(=O)N(c4ccccc4)C(=O)C3N2Nc2ccc(C#N)cc2)cc1Br (stereo not given),0.842,1.56,1.4,1.47 (inactive),1.18,0.687,0.763,0.95,-0.0884,0.664
C=CC[C@@H](OC(=O)Nc1ccc(OC)cc1)c1ccc(OCCO)cc1,0.468,-0.211,0.979,-0.694 (inactive),-1.77,-0.711,-1.99,-0.993,-2.37,-2.6
COC(=O)[C@@]1(Cc2ccccc2)[C@H]2c3cc(C(=O)N4CCCC4)n(Cc4cc(F)cc5c4OCOC5)c3C[C@H]2CN1C(=O)c1ccccc1,1.54,0.513,1.1,-0.955 (inactive),1.22,0.0232,-0.12,0.286,-0.66,0.538
C[C@]1(C(=O)NC2CC2)c2ccccc2C(=O)N(Cc2ccc(OC(F)(F)F)cc2)[C@H]1c1ccc(CO)cc1,-0.419,-0.0414,0.755,0.765 (inactive),-0.326,-0.0882,-0.617,-0.409,-0.758,0.781
O=C(N1CCCCC1)[C@@]1(Cc2ccccc2)COC(c2ccc(OCCCO)cc2)=N1,1.48,1.11,1.25,0.419 (inactive),1.44,0.705,-0.153,0.12,-0.275,0.691
NCCCCCCNC(=O)[C@H]1C[C@H]2C(=O)N[C@@H](Cc3ccccc3)C(=O)N2[C@H]1c1ccc(O)cc1,1.3,0.21,0.456,-1.23 (inactive),-0.0657,0.481,0.92,0.533,0.232,1.1
COc1ccc([Si](C)(C)[C@@H]2[C@@H](CCn3cc([C@H](O)c4ccccc4)nn3)O[C@]3(C(=O)N(Cc4ccc(N5CCOC5=O)cc4)c4ccccc43)[C@H]2C)cc1,0.972,-0.168,-0.528,-0.242 (inactive),0.953,0.426,0.664,1.02,0.757,0.504
CCOC(=O)[C@H]1C/C=C/C[C@H](C(=O)OCC)C(=O)O[C@H]2[C@@H](OC)O[C@H](CO)[C@@H](OC(=O)Nc3ccc(OC)cc3)[C@@H]2OC1=O,0.692,0.481,0.564,0.0675 (inactive),1,1.03,0.368,1.29,0.46,0.467
COC(=O)C(CC#Cc1ccc2c(c1)[C@]1(C(=O)N2)[C@H](C(=O)O)[C@H]2C(=O)O[C@H](c3ccccc3)[C@H](c3ccccc3)N2[C@@H]1c1ccccc1OCCO)C(=O)OC,1.58,0.485,0.327,0.78 (inactive),1.19,1.31,0.384,1.06,0.337,0.194
Cc1ccc(F)cc1S(=O)(=O)N[C@@H]1CCN(Cc2ccc(Oc3ccccc3)cc2)C1,0.499,-0.392,-0.38,1.25 (inactive),0.271,-0.632,-0.0463,0.626,0.47,0.192
CN(C)C(=O)[C@@]1(Cc2ccccc2N=[N+]=[N-])COC(c2ccc(OCCCO)cc2)=N1,1.54,0.764,0.795,-0.545 (inactive),0.629,1.05,0.0428,0.396,-0.239,0.0217
O=C1O[C@H](c2ccccc2)[C@H](c2ccccc2)N2[C@H]1[C@@H](C(=O)O)[C@]1(C(=O)Nc3ccccc31)[C@H]2c1ccc(O)cc1,0.663,-0.391,0.253,-0.531 (inactive),0.619,-0.219,-0.552,-0.532,-0.836,-1.37
CCOC(=O)C1=CC[C@@H](c2ccc([N+](=O)[O-])cc2)N(S(=O)(=O)c2ccc(C)cc2)[C@H]1c1ccccc1,0.992,0.291,0.304,-0.8 (inactive),1.21,0.154,0.764,1.26,0.293,0.521
COC(=O)c1c(CC[C@@H](CO)NC(=O)N[C@H](Cn2cc(-c3ccccc3C)nn2)C(C)C)oc(C(C)=O)c1C(=O)OC,0.404,-0.177,-0.076,-1.71 (inactive),0.289,-0.79,-0.937,-0.806,-0.482,-0.252
